# Screening data as filed in PubChem BioAssay.
# TDP1 cell noCPT – qHTS for Inhibitors of human tyrosyl-DNA phosphodiesterase 1 (TDP1): qHTS in cells in absence of CPT. DT40 Tdp1-/- hTDP1 cells, no CPT, ATP luminescence, 48 h. Potency, µM (titrated, usually from 46.2 µM), without a hit: at the highest dose activity change, negative = growth inhibition, actives largely listed as inhibitors. 420,000 compounds, 15% hits. AID 686978, 2013; further: potency means the concentration at half of the fitted maximal effect; nearly all actives have a fitted effect of over 55% in size
#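 A cellular qHTS used chicken DT40 cells lacking endogenous Tdp1 but carrying stably transfected human TDP1. Compounds were applied without camptothecin, and cell growth kinetics were judged by ATP-dependent luminescence after ≥48 hr.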
# HT1080NT lethal – kills 2HG-producing HT-1080-NT fibrosarcoma cells | 360,000 compounds, 1.6% hits | HT-1080-NT fibrosarcoma viability, CellTiter-Glo ATP luminescence, 48 h | Potency, µM (top dose mostly 46.1 µM), for the others: at the top dose activity, negative = less viability, hits mostly cytotoxic;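 further: NT is the 2HG producing partner of a matched IDH1 knockdown line; potency means the concentration at half of the fitted maximal effect; 0% = DMSO-treated cells and -100% = media-only wells without cells; nearly all actives have a fitted effect of over 55% in size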
#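 Viability by CellTiter-Glo luminescence after 48 h compound exposure at 37C of HT-1080-NT cells (750/well, RPMI, 5% FBS). % activity scaled between DMSO wells and medium-only wells, then curve-fitted and categorized by curve class.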
# IL-1B inflam inh – blocks inflammasome-driven IL-1 beta release; THP-1 LPS/ATP IL-1B secretion, AlphaLISA, 16 h; hits give low values; activity change, % at 57.5 µM; 360,000 compounds, 4.7% hits; in the data active means activity change below about -50%; inconclusive means mostly about -30% to -49%
#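 Secreted IL-1B measured by AlphaLISA bead assay after 16 h compound exposure of THP-1 cells; compounds (final up to 57.5 uM) added 1 h before LPS (250 ng/mL) and ATP (1.25 mM) stimulation; lower signal means less secretion.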
# DT40 TDP1 CPT – growth inhibition of DT40 Tdp1-/-;hTDP1 cells with camptothecin (screen for TDP1 inhibitors); chicken DT40 Tdp1-/-;hTDP1 cells + 20 nM CPT, ATP luminescence, 48 h; Potency, µM (titrated, usually from 46.2 µM), inactives show at the highest dose activity change, negative = growth inhibition, actives largely listed as inhibitors; 420,000 compounds, 12% hits; AID 686979; further: potency means the concentration at half of the fitted maximal effect; nearly all actives have a fitted effect of over 55% in size
#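 Chicken DT40 Tdp1-/- cells stably complemented with human TDP1 were seeded at 400 cells/well in medium containing 20 nM camptothecin, exposed to pin-transferred compounds, and grown at 37 °C for at least 48 hr. Viability was read as ATP luminescence.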
# ELG1 DNA repair – inhibitors of ELG1-dependent DNA repair in HEK293T cells. HEK293T ELG1-luciferase reporter, luminescence, 16 h; DNA damage induced by 5-fluorouridine. Potency, µM (titrated, usually from 46.1 µM), inactives show top-dose activity change, negative = inhibition, usual class: inhibitors. 330,000 compounds, 2.3% hits; further: potency means the concentration at half of the fitted maximal effect; nearly all actives have a fitted effect of over 55% in size
#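 Quantitative HTS, concentration-response format. 2,000 cells/well co-treated with 5-fluorouridine and compound, 16 hr in 5% CO2 at 37 °C; ONE-Glo luminescence read after 30 min.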
# HT1080 IDH1KD tx – HT-1080 IDH1 knockdown cell toxicity (counter line); HT-1080 IDH1 knockdown viability, ATP luminescence, 48 h; Potency, µM (highest dose often 46.1 µM), for the others: top-dose activity, negative = toxicity, usual class: cytotoxic; 360,000 compounds, 2% hits; AID 686971;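 further: potency means the concentration at half of the fitted maximal effect; 0% = DMSO wells and -100% = cell-free medium wells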
#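 Luminescent ATP read-out (CellTiter-Glo, 10 min at room temperature) after 48 h compound exposure at 37 °C gave viability of IDH1-knockdown HT-1080 cells. Activity was normalised to DMSO and cell-free wells, then fitted as concentration-response curves.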
# * = called active by the depositor; ? = inconclusive; nt = not tested or not shown. Only some compounds are listed: those with a hit (about 19% of all), similar ones and a draw of the others. Unless noted, the call rests on the fitted dose curve; in most records, active means well fitted curve in the direction sought with a large enough effect; inconclusive means small, poorly fitted or top-dose-only effect, or another doubt; inactive means no such curve, though single readings can be large; an effect the other way counts as inactive or inconclusive. Unless noted, on the % scale 0 is the no-effect control and ±100 the full control effect.
SMILES,TDP1 cell noCPT,HT1080NT lethal,IL-1B inflam inh,DT40 TDP1 CPT,ELG1 DNA repair,HT1080 IDH1KD tx
COc1ccc(-c2cc3nc(-c4ccccc4)cc(N4CCC5(CC4)OCCO5)n3n2)cc1,?,-10%,-6,26µM*,21µM*,3%
COc1ccc(OC)c(CN2CCN(C(=O)c3cccc(S(=O)(=O)N(C)c4ccccc4)c3)CC2)c1,13µM*,-10%,-19,18µM*,nt,-7%
COc1ccc(NC(=O)CN(c2ccccc2F)S(=O)(=O)c2ccc(C)cc2)cc1,?,0%,7,-6%,-13%,0%
COc1ccc(C(=O)C[n+]2ccc(Cl)c3ccc(Cl)cc32)cc1,7.9µM*,nt,nt,7.9µM*,nt,nt
COc1ccccc1N1CCN(C/C=C/c2ccc(N(C)C)cc2)CC1,nt,nt,nt,nt,-17%,nt
COc1ccc(-c2nc3ccc(C(=O)NCCCN4CCOCC4)cc3nc2-c2ccc(OC)cc2)cc1,23µM*,-16%,-8,?,?,-10%
CCOC(=O)c1cc(-c2ccccc2)n(CCCC(=O)Nc2ccccc2C)c1C,23µM*,nt,nt,?,nt,nt
CC(C)(C)CN1CCC(n2nccc2NC(=O)c2ccccc2Cl)CC1,0%,-6%,18,9%,-1%,11%
Cc1cccc(C)c1-n1nnnc1C(c1ccnc2ccccc12)N(CCC#N)Cc1ccccc1 (configuration not stated),10µM*,2%,-1,13µM*,nt,-5%
O=C(c1ccc2nc(-c3ccccc3)c(-c3ccccc3)nc2c1)N1CCCCC1,16µM*,0%,?,?,?,0%
CCOc1ccc(S(=O)(=O)Nc2ccc3c(c2)CCCN3C(=O)c2cccs2)cc1,-100%,nt,nt,?,nt,nt
C=CC1=CCN(S(=O)C(C)(C)C)[C@H]1CCO (some centres not stated),-7%,8%,22,-5%,nt,12%
O=c1c2sc3ccccc3c2n(Cc2cccc(Cl)c2)c(=O)n1Cc1ccco1,23µM*,nt,nt,21µM*,nt,nt
Cc1c(C(=O)Nc2cccc(C(F)(F)F)c2)oc2ccc(S(=O)(=O)N3CCOCC3)cc12,-26%,9%,0,-13%,?,?
Cc1c2cnn(-c3ccccc3)c(=O)c2c(C)n1CC(=O)N1CCN(c2cccc(Cl)c2)CC1,13µM*,nt,nt,18µM*,nt,nt
c1ccc(-c2nc(-n3ccnc3)nc(-n3ccnc3)n2)cc1,10µM*,-6%,-84*,21µM*,?,-24%
Cc1cc(OCC(=O)Nc2ccc(CN3CCOCC3)cc2)c2c(C)cc(=O)oc2c1,12µM*,-7%,-1,18µM*,15%,-8%
Cc1ccc(C2CC(=O)n3nc(-c4ccc(Cl)cc4)nc3S2)cc1 (configuration not stated),-26%,nt,nt,-29%,nt,nt
O=C(C1CCC(CNc2c(N3CCCCC3)c(=O)c2=O)CC1)N1CCCCC1 (configuration not stated),-15%,-1%,-4,-1%,5%,7%
C=CCN1C(=O)CSC1=Nc1ccc(O)cc1,16µM*,-18%,22,?,-6%,?
Fc1ccccc1C(c1nnnn1C1CCCC1)N1CCN(Cc2ccccc2)CC1 (configuration not stated),12µM*,1%,?,21µM*,-9%,8%
C[C@@H]1CN([C@H](C)CO)C(=O)c2c(c3ccccc3n2C)-c2ccccc2CO[C@H]1CN(C)C(=O)Nc1ccccc1,?,-9%,-24,?,nt,0%
CCn1c(CNC(=O)COc2ccc(C(C)C)cc2)nnc1SCC(=O)Nc1ccccc1F,-25%,?,?,-12%,?,1%
CC(=O)Oc1c(-c2ccco2)oc2ccccc2c1=O,-30%,?,-82*,-18%,?,?
COc1cc(NC(=O)CSCc2ccccc2)c(C(=O)O)cc1OC,6%,7%,11,0%,-12%,3%
SMILES,TDP1 cell noCPT,HT1080NT lethal,IL-1B inflam inh,DT40 TDP1 CPT,ELG1 DNA repair,HT1080 IDH1KD tx
COc1ccccc1CNC(=O)c1ccc2c(c1)CCN2S(=O)(=O)c1ccc(Cl)cc1,?,nt,nt,-28%,nt,nt
O=C(O)c1cccc(Nc2ccc3nonc3c2[N+](=O)[O-])c1,15%,1%,-11,-4%,7%,0%
COc1cc(OC)c(NS(=O)(=O)c2cc(-c3cnc(C)o3)ccc2OC)cc1Cl,13µM*,nt,nt,21µM*,nt,nt
Fc1ccc(-c2nc3c4ccccc4ccn3c2Cc2ccccc2C(F)(F)F)cc1,?,4%,38,?,nt,3%
CC(C)C(=O)Nc1cccc2nsnc12,?,?,11,?,?,?
COc1ccc(C(=O)N/N=C/c2ccc(OC)c(CN3CCN(c4ccc(F)cc4)CC3)c2)cc1,?,0%,-5,?,21µM*,1%
CCCNC(=O)CSc1c(CCC)cnc2c1c(=O)n(C)c(=O)n2C,-6%,nt,nt,0%,nt,nt
Cc1ccc(S(=O)(=O)/N=C(\N)Nc2nc(C)c3cc(C)c(C)cc3n2)cc1,?,14%,-2,23µM*,-25%,7%
CC(C)C[C@H]1CN(CCCC[C@H]2CNC(=O)C(=O)N2CC2CCCCC2)C(=O)C(=O)N1CCc1ccccc1,?,-4%,0,?,nt,-6%
COc1ccc(N(CC(=O)N/N=C/c2ccc(OC)cc2OC)S(=O)(=O)c2ccccc2)cc1,-21%,-6%,-15,-4%,-7%,0%
COCCn1c(SCC(=O)Nc2ccccc2)nnc1-c1ccoc1C,-10%,1%,-15,23%,7%,8%
CC(=O)N1CCOc2ccc(S(=O)(=O)N(C)c3ccc(C)cc3)cc21,-1%,1%,22,?,18%,-6%
COc1ccc(OCC(=O)Nc2c(C(=O)N3CCN(C)CC3)oc3ccccc23)cc1,-14%,1%,-4,-23%,-19%,9%
COc1ccc(C(CNC(=O)c2ccc(C)c(S(=O)(=O)N3CCCCC3)c2)N(C)C)cc1OC (configuration not stated),-22%,0%,9,-1%,-13%,1%
OCCC1CN(CCCn2cccn2)CCN1C1CCCCC1 (configuration not stated),11%,19%,16,3%,1%,27%
